# Measured values: PubChem BioAssay AID2061318 (National Center for Advancing Translational Sciences (NCATS), 2025)
# Results filed as inconclusive are left out. The source made the active and inactive calls. Calls follow the shape of the dose curve; as a rule, active = well fitted inhibition curve with a large enough effect; inconclusive = small, poorly fitted or top-dose-only effect; inactive = flat fitted curve, though single readings scatter.
# Test: Identification of antibody-drug conjugate (ADC) payloads which are substrates of ATP-binding cassette drug efflux transporters: ABCB1-HEK293-MDR-19 cell line
# Conditions: HEK293 ABCB1 (MDR-19) viability, CellTiter-Glo, 48 h
# Text: Antibody-drug conjugates (ADCs) feature an antibody recognizing a specific protein joined to a potent toxic payload. Numerous antibody-drug conjugates have received FDA approval; however, clinical resistance arises. Resistance mechanisms include decreased expression or mutation of the antibody target, impaired payload release, or increased expression of ATP-binding cassette (ABC) efflux transporters associated with multidrug resistance. We therefore sought to characterize the interaction of ABC multidrug transporters with ADC payloads. We performed a high-throughput screen with 27 common ADC payloads using cells lines expressing ABC transporters P-glycoprotein (P-gp, encoded by ABCB1) or ABCG2 (encoded by ABCG2). Confirmatory assays were also performed using cells transfected to express P-gp, ABCG2, or MRP1 (encoded by ABCC1). Several commonly used ADC payloads were substrates of P-gp, including calicheamicin gamma1, monomethyl auristatin E, DM1, and DM4. All the pyrrolobenzodiazepines tested - SJG136, SGD-1882, SG2057, and SG3199 - were substrates of P-gp, ABCG2, and MRP1. […] These findings highlight the risk of transporter-mediated resistance with certain ADC payloads and underscore the importance of selecting payloads that evade ABC transporter recognition in future ADC development.
# HEK-293 cells were transfected with empty vector (pcDNA) or vector containing the human ABCB1 (MDR-19), ABCG2 (R-5), or ABCC1 gene (MRP1) and were maintained in EMEM with 2 mg/mL G418 added to maintain transporter expression. The HeLa derivative KB-3-1 and the P-gp overexpressing KB-8-5-11 subline were maintained in DMEM; KB-8-5-11 additionally received 100 ng/mL colchicine. H460 parental cells were obtained from the Division of Cancer Treatment and Diagnosis Tumor Repository, National Cancer Institute at Frederick, MD and were cultured in RPMI. The ABCG2 expressing subline H460 MX20 was generated by selecting H460 cells in 20 nM mitoxantrone. Media in all cases was supplemented with 10% FBS and 1% penicillin-streptomycin. We explored 27 common ADC payloads, in two orthogonal, paired cell line sets-a drug selected and transfected set for each transporter--to identify substrates of the ABC transporters P-gp and ABCG2. Compounds were sourced from Levena Biopharma (San Diego, CA), Selleck Chem (Houston, TX), ChemieTek (Indianapolis, IN), or Microsource Discovery Systems (Gaylordsville, CT). Screening was performed as previously described. Briefly, cells were plated at a density of 500 cells/well in 1536 well plates with compounds added using a 1536-head pin tool (Kalypsys, San Diego CA). Cells were incubated with cytotoxic drugs and processed with CellTiter Glo reagent (Promega, Madison, WI) to determine viability after 48 hours. P-gp substrates were identified by comparing compound activity between paired sets of low-expressing (sensitive) and over-expressing (resistant) cell lines.
row,SMILES,Potency
1,COc1cccc2c1C(=O)c1c(O)c3c(c(O)c1C2=O)C[C@@](O)(C(=O)CO)C[C@@H]3O[C@H]1C[C@H]2[C@H](O[C@@H]3[C@@H](OC)OCCN32)[C@H](C)O1,0.0941 nM (active)
2,COC(=O)c1cc2c3c(cc(O)c2[nH]1)N(C(=O)c1cc2cc(OC)c(OC)c(OC)c2[nH]1)CC3CCl (centres undefined),0.5 nM (active)
3,CCN(C(C)=O)[C@H]1CO[C@@H](O[C@H]2[C@H](O[C@H]3C#C/C=C\C#C[C@]4(O)CC(=O)C(NC(=O)OC)=C3/C4=C\CSSSC)O[C@H](C)[C@@H](NO[C@H]3C[C@H](O)[C@H](SC(=O)c4c(C)c(I)c(O[C@@H]5O[C@@H](C)[C@H](O)[C@@H](OC)[C@H]5O)c(OC)c4OC)[C@@H](C)O3)[C@@H]2O)C[C@@H]1OC,748 nM (active)
4,CCc1c2c(nc3ccc(O)cc13)-c1cc3c(c(=O)n1C2)COC(=O)[C@]3(O)CC,11.8 nM (active)
5,COc1cccc2c1C(=O)c1c(O)c3c(c(O)c1C2=O)C[C@@](O)(C(=O)CO)C[C@@H]3O[C@H]1C[C@H](N)[C@H](O)[C@H](C)O1,748 nM (active)
6,CC(C)(C)OC(=O)Nc1ccc2[nH]c(C(=O)N3C[C@@H](CCl)c4c3cc(O)c3ccccc43)cc2c1,9.4 nM (active)
7,COc1cc2cc(c1Cl)N(C)C(=O)C[C@H](O)[C@]1(C)O[C@H]1[C@H](C)C1C[C@@](O)(NC(=O)O1)[C@H](OC)/C=C/C=C(\C)C2,2980 nM (active)
8,CN(C)CCOc1ccc2[nH]c(C(=O)N3C[C@@H](CCl)c4c3cc(O)c3ccccc43)cc2c1,0.4 nM (active)
9,CCN[C@H]1CO[C@@H](O[C@H]2[C@H](O[C@H]3C#C/C=C\C#C[C@]4(O)CC(=O)C(NC(=O)OC)=C3/C4=C\CSSSC)O[C@H](C)[C@@H](NO[C@H]3C[C@H](O)[C@H](SC(=O)c4c(C)c(I)c(O[C@@H]5O[C@@H](C)[C@H](O)[C@@H](OC)[C@H]5O)c(OC)c4OC)[C@@H](C)O3)[C@@H]2O)C[C@@H]1OC,14.9 nM (active)
